Measurements: PubChem BioAssay (NCATS)
Results filed as inconclusive are left out. The source made the active and inactive calls. The call rests on the fitted dose curve; in most records, active means well fitted inhibition curve with a large enough effect; inconclusive means small, poorly fitted or top-dose-only effect; inactive means flat fitted curve, though single readings scatter.

Assay: qHTS to identify inhibitors of the type 1 interferon - major histocompatibility complex class I in skeletal muscle: primary screen against the NCATS LOPAC collection (AID 1347405);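 further: lytic HiBiT luminescence reporting HLA-B protein level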
Settings: iHSKM muscle cells, IFN-b-induced MHC-I HiBiT luminescence, 24 h; series mostly up to 45.9 µM; activity change, negative = inhibition: at the top concentration
Summary of the method: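 After 24 h at 37 C with compounds (7-point, 1:4.3 dilutions, 46 uM top final) plus 4 ng/ml IFN-beta, luminescence from lytic HiBiT detection was measured. HLA-B*08:01 in C25cl48 myoblasts carried an endogenous C-terminal HiBiT tag; medium lacked dexamethasone.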
On the % scale 0 is the no-effect control and ±100 the full control effect.

| SMILES | activity change, negative = inhibition |
| --- | --- |
| c1ccc2c(c1)CCC[C@H]2Nc1nc2ccccc2[nH]1 | -22.6% (inactive) |
| Cn1c(=O)c2[nH]c(-c3ccc(S(=O)(=O)O)cc3)nc2n(C)c1=O | -7.9% (inactive) |
| COc1cc2c(CCNC(C)=O)c[nH]c2cc1O | 8.67% (inactive) |
| C=CCN1CCc2c(cc(O)c(O)c2Cl)C(c2ccccc2)C1 (stereo not drawn) | -17.7% (inactive) |
| NC(=O)CC[C@H](N)C(=O)O | -12.4% (inactive) |
| NC(N)=NC(N)=Nc1cccc(Cl)c1 | 0.815% (inactive) |
| N[C@@H](Cc1ccc(F)cc1)C(=O)O | -8.28% (inactive) |
| O=C(O)C1CCNCC1 | 1.17% (inactive) |
| CC(=O)O[C@H]1CC2(C)[C@@H](C[C@@H](O)[C@H]3[C@@]4(C)CC[C@@H](O)[C@@H](C)[C@@H]4CC[C@@]32C)C1=C(CCC=C(C)C)C(=O)O (stereo partly drawn) | -11.9% (inactive) |
| CCCCCCC/C=C\CCCCCCCCC(=O)O | -6% (inactive) |
| N[C@H](C(=O)O)[C@H](Cc1ccccc1)C(=O)O | -1.68% (inactive) |
| Cn1cc(C(=O)OCC2CCN(CCNS(C)(=O)=O)CC2)c2ccccc21 | -0.179% (inactive) |
| CCCCCCCCCC[Si](C)(C)CCC(=O)NC(Cc1ccc(C)cc1)c1ccccc1 (stereo not drawn) | -4% (inactive) |
| Nc1ccc2c3c(cccc13)C(=O)NC2=O | -26.8% (inactive) |
| C[C@]12C=CC(=O)C=C1CC[C@@H]1C2=CC[C@]2(C)[C@@H](C(=O)CN3CCN(c4cc(N5CCCC5)nc(N5CCCC5)n4)CC3)CC[C@@H]12 | -13.5% (inactive) |
| O=C(O)c1cc2cc(F)ccc2[nH]1 | -2.57% (inactive) |
| NC(=O)c1ccccc1 | -7.83% (inactive) |
| NC/C=C\C(=O)O | -18.1% (inactive) |
| C=CC[C@H](N)C(=O)O | 6.2% (inactive) |

| SMILES | activity change, negative = inhibition |
| --- | --- |
| CCSC(=N)N | -4.2% (inactive) |
| CN1C2CCC1CC(OC(c1ccccc1)c1ccccc1)C2 (stereo not drawn) | -1.17% (inactive) |
| CCCCC[C@H](CC(=O)NO)C(=O)N[C@H](C(=O)N1CCC[C@H]1CO)C(C)C | -21.1% (inactive) |
| Cc1nc(N=Nc2ccc(S(=O)(=O)O)cc2S(=O)(=O)O)c(COP(=O)(O)O)c(C=O)c1O | -18% (inactive) |
| CSC(N)=NCCC[C@H](N)C(=O)O | -1.25% (inactive) |
| c1ccc(C(NCCNC(c2ccccc2)c2ccccc2)c2ccccc2)cc1 | -8.29% (inactive) |
| CSC(=N)N | -2.73% (inactive) |
| Fc1ccc(CN(C2=NCCN2)c2c(Cl)cccc2Cl)cc1 | -1.11% (inactive) |
| CCN1C(=O)C=CC1=O | -4.26% (inactive) |
| NC1(C(=O)O)CCCCC1 | -1.2% (inactive) |
| NCC(O)c1ccc(O)c(O)c1 (stereo not drawn) | 7.34% (inactive) |
| CCCCCCCCCCCCCCSCC(=O)O | 3.56% (inactive) |
| C=C(C)C1CC=C(C(=O)O)CC1 (stereo not drawn) | 0.296% (inactive) |
| N=C(N)c1ccccc1 | -1.51% (inactive) |
| O=C(OCCN1CCOCC1)C1(c2ccccc2)CCCCC1 | -2.6% (inactive) |
| C[N+](C)(C)CC=O | 0.89% (inactive) |
| CC(C)C[C@H](NC(=O)[C@H](O)[C@H](N)Cc1ccccc1)C(=O)O | -6.58% (inactive) |
| COC(=O)[C@H](NC(=O)c1cc(-c2ccccc2)nc2ccccc12)c1ccccc1 | -6.49% (inactive) |
| NS(=O)(=O)c1cccc2c1c([N+](=O)[O-])cc1nc(O)c(O)nc12 | -5.32% (inactive) |
